{"source": "PubChem BioAssay (EPA / NIEHS)", "note": "Several values for one entry are separate records, joined by “and”; a condition that tells them apart may be missing. Equal values may be shown once. Activity calls are given as the source filed them. How the source made its calls: active means hit-call score of the fitted dose curve at least 0.9, where 1 is the maximum; inactive means score below 0.9.", "data": [{"read-out": "Fatty acid synthase (Homo sapiens) (UniProt P49327)", "test": "LTEA_HepaRG_FASN: Life Technologies and Expression Analysis (LTEA) Assay for Fatty Acid Synthase (FASN) using HepaRG (AID 2283448)", "details": "mRNA level, 48 h; actives raise or lower the signal", "experimental": "LTEA_HepaRG is a cell based, multiplexed-readout assay that uses HepaRG, a human liver cell line, with measurements taken at 48 hours after chemical dosing on a 96-well plate.LTEA_HepaRG_FASN is one of 102 assay component(s) measured in the LTEA HepaRG cell culture assay. It is a marker of Steatosis.Data from the assay component LTEA_HepaRG_FASN was analyzed into 1 endpoint. This assay endpoint, LTEA_HepaRG_FASN, was analyzed with bidirectional fitting relative to DMSO as the negative control and baseline of activity. Using a type of inducible reporter, measures of mRNA induction for gain or loss-of-signal activity can be used to understand regulation of transcription factor activity. To generalize the intended target to other relatable targets, this assay endpoint is annotated to the lyase intended target family, where the subfamily is fatty acid synthase.\nA total of 1060 chemcials from the ToxCast library were tested in eight-point concentration-response experiments. Cell culture and cytotoxicity assays were conducted at Thermo Fisher Scientific's Custom Services facility (Madison, WI). A single lot of human HepaRG cells (Thermo Fisher Scientific, Frederick, MD) was used for the cell culture experiments. 96-well format collagen type I coated plates of human HepaRG cells were prepared using established methods. Briefly, cryopreserved HepaRG cells were thawed, plated at a density of approximately 100,000 cells/well in HepaRG Thaw, Plate, and General Purpose media (HPRG770, Thermo Fisher Scientific), and incubated for 48 hours. 0.5% DMSO was selected as vehicle control to balance the requisite need of DMSO in HepaRG cultures to maintain differentiation (for example, baseline metabolism, proportions of hepatocytes vs. cholangiocytes), while enabling further hepatic receptor pathway activation (for example, PXR and CAR) in response to chemical exposure. 48 hours after plating, the culture medium was replaced with HepaRG Serum-Free Incudtion Media. Cells were exposed to each test chemical in duplicate and maintained in CO2 incubators for another 48 hours. Chemical plates were thawed to room temperature and 200x concentrations of treatment groups were prepared. 8-point conentration-reponse curves were made with the highest exposure at 100 uM, followed by half-log dilutions, all in 0.5% DMSO. Each test plate contained variouse controls, induction positive controls (1mM phenobarbital), cytotoxicity positive controls ([…] aflatoxin B1), vehicle controls (0.5% DMSO), and total lysis controls (0.5% DMSO). Cell morphology images were taken using an Essen IncuCyte FLR automated microscope, with six 96-well plates imaged in about 24 minutes. Images were captured and exported and JPEG files. Spent culture media was transfered to black-well plates for the LDH assay, and remaining media was sorted at -80 C for later use. Cells were treated with RLT buffer and frozen until shipped for gene expression analysis. Total RNA was isolated from the cell suspension in 75 uL of Buffer RLT (Qiagen, Germantown, MD 20874) by Quintiles/Expression Analysis (Durham, NC) using a custom isolation procedure. Total RNA from each plate well was transferred to a preamplification plate. Fluidigm's 96.96 Dynamic ArrayTM (Fluidigm, Amsterdam, the Netherlands) technology was used for gene expression analyses by quantitative reverse transcription polymerase chain reaction (qRT-PCR, performed by Quintiles/Expression Analysis, Durham, NC)89. Standard TaqManTM Assays (Applied Biosystems/ThermoFisher Scientific, Foster City, CA) were used to assess the expression of 93 genes selected based on their selectivity and sensitivity to important hepatic receptors known to be modulated by environmental chemicals; importance in human hepatocyte functionality; and hepatotoxicity. […]", "values": [{"smiles": "S=C([S-])NCCNC(=S)[S-].[Mn+2]", "AC50": "2.55 µM (active)"}, {"smiles": "Oc1ccc(C(c2ccc(O)cc2)C(Cl)(Cl)Cl)cc1", "AC50": "88.8 µM (active)"}, {"smiles": "Cc1nn(C)c(Oc2ccccc2)c1C=NOCc1ccc(C(=O)OC(C)(C)C)cc1", "outcome": "inactive"}, {"smiles": "COC(=O)c1ccc(I)cc1S(=O)(=O)NC(=O)Nc1nc(C)nc(OC)n1", "outcome": "inactive"}, {"smiles": "CCCCOC(=O)[C@@H](C)Oc1ccc(Oc2ccc(C(F)(F)F)cn2)cc1", "outcome": "inactive"}, {"smiles": "C[C@]12C[C@H](O)[C@H]3[C@@H](CCC4=CC(=O)CC[C@@]43C)[C@@H]1CC[C@@H]2C(=O)CO", "outcome": "inactive"}, {"smiles": "COC(=O)CSc1cc(N=c2sc(=O)n3n2CCCC3)c(F)cc1Cl", "outcome": "inactive"}, {"smiles": "COC(=O)c1ccccc1C(=O)O", "outcome": "inactive"}, {"smiles": "C[C@]12CC[C@@H]3c4ccc(O)cc4C[C@@H](CCCCCCCCCS(=O)CCCC(F)(F)C(F)(F)F)[C@H]3[C@@H]1CC[C@@H]2O", "note": "(stereo not given in full)", "outcome": "inactive"}, {"smiles": "O=C(Nc1ccc([N+](=O)[O-])cc1Cl)c1cc(Cl)ccc1O", "AC50": "2.94 µM (active)"}, {"smiles": "CCCCOC(=O)C(C)Oc1ccc(Oc2ccc(C(F)(F)F)cn2)cc1", "note": "(stereo not given)", "outcome": "inactive"}, {"smiles": "CC(=O)[C@H]1CC[C@H]2[C@@H]3CCC4=CC(=O)CC[C@]4(C)[C@H]3CC[C@]12C", "AC50": "82.1 µM (active)"}, {"smiles": "CCCCCOC(=O)COc1cc(N2C(=O)C3=C(CCCC3)C2=O)c(F)cc1Cl", "outcome": "inactive"}, {"smiles": "CCOC(=O)C(C)Oc1ccc(Oc2cnc3cc(Cl)ccc3n2)cc1", "note": "(stereo not given)", "AC50": "43 µM (active)"}, {"smiles": "CCCOC(=O)NCCCN(C)C", "outcome": "inactive"}, {"smiles": "CCCOC(=O)c1ccc(C(=O)OCCC)nc1", "outcome": "inactive"}, {"smiles": "COCCO", "outcome": "inactive"}, {"smiles": "N[C@@H](Cc1cc(I)c(Oc2ccc(O)c(I)c2)c(I)c1)C(=O)O", "outcome": "inactive"}, {"smiles": "CC1(C)C(C=C(Cl)Cl)C1C(=O)OCc1cccc(Oc2ccccc2)c1", "note": "(stereo not given)", "outcome": "inactive"}, {"smiles": "CC(C)(c1ccc(O)cc1)c1ccc(O)cc1", "outcome": "inactive"}, {"smiles": "CCSC(=O)N(CC(C)C)CC(C)C", "outcome": "inactive"}, {"smiles": "C#CCOC(=O)[C@@H](C)Oc1ccc(Oc2ncc(Cl)cc2F)cc1", "AC50": "13.3 µM (active)"}, {"smiles": "CCCN(CCC)c1c([N+](=O)[O-])cc(C(F)(F)F)c(N)c1[N+](=O)[O-]", "AC50": "50 µM (active)"}, {"smiles": "CCCCOCCOCCOCc1cc2c(cc1CCC)OCO2", "outcome": "inactive"}, {"smiles": "CCOC(=O)c1ccc(O)cc1", "outcome": "inactive"}, {"smiles": "C=CCOC(Cn1ccnc1)c1ccc(Cl)cc1Cl", "note": "(stereo not given)", "AC50": "38.3 µM (active)"}, {"smiles": "S=C(S)NCCNC(=S)S.[Mn+2].[S-]C([S-])=NCCN=C([S-])[S-].[Zn+2]", "AC50": "1.14 µM (active) and 714 nM (active) and 1.11 µM (active)"}, {"smiles": "CCNc1nc(N)nc(Cl)n1", "outcome": "inactive"}, {"smiles": "O=C(O)C1(C(=O)Nc2ccc(Cl)cc2Cl)CC1", "AC50": "69.8 µM (active)"}, {"smiles": "CCOC(=O)COc1cc(-n2ncc(C(F)(F)F)c(C)c2=O)c(F)cc1Cl", "outcome": "inactive"}, {"smiles": "COc1c(Cl)ccc(Cl)c1C(=O)O", "outcome": "inactive"}, {"smiles": "CCOC(=O)NCCOc1ccc(Oc2ccccc2)cc1", "AC50": "50 µM (active)"}, {"smiles": "CCCCCCC(C)OC(=O)COc1nc(F)c(Cl)c(N)c1Cl", "note": "(stereo not given)", "outcome": "inactive"}, {"smiles": "CSC(=O)c1cccc2nnsc12", "outcome": "inactive"}, {"smiles": "CCN(Cc1c(F)cccc1Cl)c1c([N+](=O)[O-])cc(C(F)(F)F)cc1[N+](=O)[O-]", "AC50": "50 µM (active)"}, {"smiles": "c1ccc(Nc2ccccc2)cc1", "outcome": "inactive"}, {"smiles": "C#C[C@]1(O)CC[C@H]2[C@@H]3CCC4=CC(=O)CC[C@@H]4[C@H]3CC[C@@]21CC", "outcome": "inactive"}, {"smiles": "O=C(c1ccccc1)C1CCCCC1", "outcome": "inactive"}, {"smiles": "CN(C)C(=O)Nc1ccc(Cl)c(Cl)c1", "AC50": "20.3 µM (active)"}, {"smiles": "N#CSCSc1nc2ccccc2s1", "AC50": "68.3 µM (active)"}]}]}
